Bioassay records deposited in PubChem BioAssay by National Center for Advancing Translational Sciences (NCATS).
In the library only some 13% were active in any assay of this set; here they are far more common.
HCMV antiviral: qHTS Assay for inhibitors of the human cytomegalovirus (HCMV); hit rate 4.5% among 410,000; activity change, negative = inhibition, % at 57.5 µM; HFF cells, HCMV-luciferase reporter, 72 h; hits give low values; in the data active = activity change below about -60%; inconclusive = no clear call, values can overlap the other calls; inactive = above about -39%
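Inhibition of viral replication was scored as loss of reporter luminescence in HFFs infected with HCMV-luciferase (MOI 1 PFU/cell) for 72 h; compounds tested at 2 doses, normalized to buffer and Salinomycin controls.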
Pf growth 96h: Primary qHTS for delayed death inhibitors of the malarial parasite plastid, 96 hour incubation; Potency, µM (top dose mostly 28.7 µM), inactives show at the highest dose activity change, negative = inhibition, actives largely listed as inhibitors; hit rate 6.9% among 320,000; P. falciparum luciferase reporter growth, 96 h; AID 504834, 2011; also: potency is read from the fitted curve at half-maximal effect
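Cell-based qHTS: luciferase-tagged P. falciparum in erythrocytes (2% hematocrit, 0.05% parasitemia final) incubated with compounds for 96 hours, 37 C, 5% CO2; luciferase detection reagent then added and luminescence measured.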
HCV inhibitor: qHTS Assay for Inhibitors of Hepatitis C Virus (HCV) | AID 651820, 2012 | Huh7.5.1 HCVcc-Cre infection, luciferase reporter, 44 h | Potency, µM (top dose mostly 41.8 µM), without a hit: at the highest dose activity change, negative = inhibition, most hits filed as inhibitors | hit rate 3.4% among 340,000; also: potency is read from the fitted curve at half-maximal effect
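HCVcc-Cre virus at an moi near 0.5 was added right after compound to cells cultured 4 h from seeding (1,000 cells/well). Luciferase activity was determined 44 h later, 15 min after substrate addition at RT.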
Pf growth 48h: Primary qHTS for delayed death inhibitors of the malarial parasite plastid, 48 hour incubation | P. falciparum luciferase growth in erythrocytes, 48 h | Potency, µM (titrated, usually from 28.7 µM), without a hit: at the top dose activity change, negative = inhibition, hits mostly inhibitors | hit rate 5.9% among 310,000 | AID 504832, 2011; also: potency is read from the fitted curve at half-maximal effect
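Parasite viability was followed by luminescence of a genomically integrated firefly luciferase. Cultures held 0.1% parasitemia at 2% hematocrit (final), incubated under 5% CO2 at 37 C.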
Active calls of the source: *; ? = inconclusive; . = no result given; ! = not confirmed by another sample; [ ] = remark or other dose. Unless noted, calls follow the shape of the dose curve; as a rule, active = well fitted inhibition curve with a large enough effect; inconclusive = small, poorly fitted or top-dose-only effect, or another doubt; inactive = no such curve, though single readings can be large or run the other way. % is scaled to controls: 0 for no effect and ±100 for the full control effect.

SMILES	HCMV antiviral	Pf growth 96h	HCV inhibitor	Pf growth 48h
Cc1ccc(NC(=O)CNCc2ccccc2)c(Br)c1	10	?	-4%	122%
COC(=O)[C@@]1(Cc2ccc(F)cc2)[C@H]2c3cc(C(=O)N(C)C)n(CCO)c3C[C@H]2CN1C(=O)c1ccccc1	-19	.	.	.
COc1cc(C(=O)N(C)C2CCCCC2)ccc1OC1CCN(C(C)=O)CC1	-26	?	5%	-7%
Nc1c(C(=O)NCc2ccco2)c2nc3ccccc3nc2n1CCN1CCOCC1	-94*	-39%	8%	.
O=C(O)CCC(=O)N1CCc2cc(S(=O)(=O)NCc3ccc(Cl)cc3)ccc21	36	12µM*	8%	10%
NC(=O)COC(=O)c1ccc(-c2ccccc2)cc1	-62*	29%	7%	-2%
COc1ccc(CN2CC(=O)N(c3ccc(C)cc3)C2=S)cc1OC	21	0%	1%	?
C[C@@H]1CC[C@H](O)/C=C/C(=O)O[C@H](C)CC[C@H](O)/C=C/C(=O)O1	-19	10µM*	?	?
Cc1ccccc1Nc1nnc(SCc2cc([N+](=O)[O-])cc3c2OCOC3)s1	?	4.7µM*	?	.
O=C(NCc1cccnc1)C(Cl)(Cl)Cl	2	3.7µM*	8%	-13%
CCOC(=O)N1CCN(C(=O)CN(c2ccccc2F)S(=O)(=O)c2ccc(C)cc2)CC1	-7	.	.	.
CC(C)Nc1cc(C(F)(F)F)nc(-c2ccccn2)n1	33	4.1µM*	?	5.2µM*
CCOc1ccc(C(c2c(O)cc(C)n(CCOC)c2=O)N2CCN(c3ccccc3F)CC2)cc1 (configuration not stated)	-4	.	.	.
C(=N\Nc1nc2ccccc2[nH]1)/c1ccc2c(c1)OCCO2	-1	?	?	?
CCC(=O)N1CCc2cc(Br)cc(S(=O)(=O)Nc3ccccc3C(=O)OC)c21	6	.	.	.
O=C1CSC(=S)N1c1cccnc1	2	13µM*	7%	.
COc1ccc(/C=C/c2nc(C#N)c(N3CCN(c4ccccc4)CC3)o2)cc1OC	-35	.	.	.
CC1(C)NC(=S)NC1=S	-100*	.	10%	.
COc1ccc(C2=C(C)C(N3CCC(C(=O)Nc4cc(C)ccc4C)CC3)=NS2(=O)=O)cc1	6	.	.	.
CCN(CC)CCN(Cc1cc2ccc(C)c(C)c2[nH]c1=O)C(=S)NCc1ccco1	-77*	?	?	10µM*
COc1ccccc1N1CCN(c2nc3c(S(=O)(=O)c4ccccc4)nnn3c3ccc(Cl)cc23)CC1	6	.	.	.
O=C(CN1C2=NCCN2c2ccccc21)N1CCOCC1	12	16%	-7%	12%
CN(C)CCCN(C(=O)CCc1ccccc1)c1nc2ccc(Cl)cc2s1	?	10µM*	?	?
COc1ccc(C)cc1N(C(=O)c1snc(C(N)=O)c1N)C(C(=O)NC1CCCCC1)c1ccc(C)o1 (configuration not stated)	?	?	?	9.3µM*
Cc1ccc(SCCNC(=S)Nc2cc(C)cc(C)c2)cc1	-30	?	-28%	.
COc1cc2c(c(OC)c1OC)-c1ccc(O)c(=O)cc1[C@@H](N)CC2	-32	43%	-14%	?
COC(=O)CN1C(=O)[C@@H]2[C@H](C1=O)[C@@H]1CC(C(=O)OC)=C[C@@H](C(=O)OC)[C@@H]3C1=C(C(=O)[C@@]3(C)NC(=O)c1ccccc1)[C@@H]2C	-66*	.	-21%	.
